# Experimental data taken from PubChem BioAssay (Tox21).
# Active and inactive are the calls of the source. The call rests on the fitted dose curve; in most records, active means well fitted cell-killing curve with a large enough effect in the repeat runs; inconclusive means weak or mixed curves, or effect the other way; inactive means flat fitted curve, though single readings scatter.
# Assay: qHTS assay to identify small molecule HDAC inhibitors - cell viability counter screen (AID 1259365); further: nearly all actives have a fitted effect of over 50% in size
# Conditions: HCT-116 viability, CellTiter-Glo ATP luminescence, 2 h; series mostly up to 92.4 µM; activity change, negative = cytotoxicity: at the top concentration
# Excerpt: U.S. Tox21 Program National Center for Advancing Translational Sciences [NCATS] NIH Chemical Genomics Center [NCGC] U.S. Environmental Protection Agency [EPA] National Institutes of Environmental Health Sciences [NIEHS] National Toxicology Program [NTP] U.S. Food and Drug Administration [FDA] Tox21 Assay Overview: Histone deacetylases (HDACs) are a group of epigenetic enzymes that regulate gene expression by histone deacetylation. HDACs are capable of introducing epigenetic modifications and such aberrations contribute to the onset and progression of several human diseases, thus making HDACs a popular therapeutic target. For identifying endogenous class I/II HDAC inhibitors a homogenous, luminogenic HDAC I/II cell based assay was used to measure the relative activity of class I and II HDACs from cells. Wild type HCT-116 cells were used to screen Tox21 compound libraries for identifying class I/II HDAC inhibitors.
# Tox21 Assay Protocol Summary: HCT-116 cells were dispensed at 1,500 per well in 5uL of culture medium into white solid bottom 1536-well plates (Greiner Bio-One, Monroe, NC) using a Multidrop Combi (Thermo Scientific, Waltham, MA) dispenser. The assay plates were incubated at 37 C and 5% CO2 for an overnight, and then 23nL of compounds dissolved in DMSO and positive control were transferred using a Pintool station (Wako, San Diego, CA). The assay plates were incubated at 37C and 5% CO2 for 2hr. After compound treatment, 4uL of CellTiter-Glo reagent (Promega Corporation, Madison, WI) was added to each well of the assay plates using Flying Reagent Dispenser (FRD, Aurora Discovery, San Diego, CA) and incubated the assay plates at room temperature for 30min. The luminescence signal was quantified using a ViewLux plate reader (Perkin Elmer, Shelton, CT).
# On the % scale 0 is the no-effect control and ±100 the full control effect.
row,Structure (SMILES),"activity change, negative = cytotoxicity"
1,CS(=O)(=O)c1ccc([C@@H](O)[C@@H](CF)NC(=O)C(Cl)Cl)cc1,0.504% [at 42.5 µM] (inactive)
2,CCCC1CCC(=O)O1 (stereo not given),-1.52% (inactive)
3,CCCOCCC,6.81% (inactive)
4,COC(=O)C(C)O (stereo not given),0.442% (inactive)
5,CC(C)S,2.28% (inactive)
6,CN(C)C(=O)NC1(c2ccccc2)CCN(CCC[C@]2(c3ccc(Cl)c(Cl)c3)CCCN(C(=O)c3ccccc3)C2)CC1,-5.58% [at 19 µM] (inactive)
7,Cc1c(N)cccc1N,4.56% (inactive)
8,CC(C)Nc1nc(N)nc(Cl)n1,1.25% (inactive)
9,C1CCOC1,-0.281% (inactive)
10,Cc1ccc([N+](=O)[O-])cc1Cl,-0.556% (inactive)
11,N#CSCC(=O)O,1.44% [at 42.5 µM] (inactive)
12,CCN(O)CC,-0.288% (inactive)
13,NCCC(O)(P(=O)(O)O)P(=O)(O)O,-3.19% [at 42.5 µM] (inactive)
14,C=C(C)C(=O)OCCOP(=O)(O)O,-5.53% (inactive)
15,OCc1ccccc1O,-4.59% [at 42.5 µM] (inactive)
16,CCCCc1ccc2nc(NC(=O)OC)[nH]c2c1,1.37% [at 42.5 µM] (inactive)
17,CC1(C)O[C@@H]2C[C@H]3[C@@H]4CCC5=CC(=O)CC[C@]5(C)[C@@]4(F)[C@@H](O)C[C@]3(C)[C@]2(C(=O)CCl)O1,-2.54% [at 42.5 µM] (inactive)
18,C=Cc1ccccc1,-0.685% (inactive)
19,O=C1Nc2ccc([N+](=O)[O-])cc2C1=O,-9.5% (inactive)
20,CCOC(=O)c1ccccc1O,6.41% [at 42.5 µM] (inactive)

row,Structure (SMILES),"activity change, negative = cytotoxicity"
1,CC/C=C\CCOC(=O)CCCCC,2.02% (inactive)
2,C=CCCC=C,-1.28% (inactive)
3,O=Cc1ccc(O)c(O)c1O,-2.17% [at 42.5 µM] (inactive)
4,CN1CCN(C2=Nc3cc(F)ccc3Cc3ccccc32)CC1,-0.835% [at 42.5 µM] (inactive)
5,O=C(Cl)c1cccc([N+](=O)[O-])c1,4.8% (inactive)
6,O=c1[nH]cnc2c1ncn2[C@@H]1O[C@H](CO)[C@@H](O)[C@H]1O,18.4% [at 42.5 µM] (inactive)
7,CN(CC1(C)CCCO1)S(=O)(=O)c1ccc(Cl)c(S(N)(=O)=O)c1 (stereo not given),3.41% [at 42.5 µM] (inactive)
8,CCC/C=C/CO,0.996% (inactive)
9,Cc1nc(N)nc(N)c1-c1ccc(Cl)c(Cl)c1,-15.8% [at 42.5 µM] (inactive)
10,CC/C=C\CCOC(=O)C(C)C,1.75% (inactive)
11,COc1cc(N)c(Cl)cc1C(=O)NC1CCN(Cc2ccccc2)CC1,3.02% [at 42.5 µM] (inactive)
12,Cc1cc(NS(=O)(=O)c2ccc(N)cc2)nc(C)n1,-0.285% [at 42.5 µM] (inactive)
13,NS(=O)(=O)c1cc(-c2nn[nH]n2)c(NCc2cccs2)cc1Cl,6.66% [at 42.5 µM] (inactive)
14,CCN(CCCc1ccccc1)CCCc1ccccc1,-2.87% [at 42.5 µM] (inactive)
15,CCN(CC)C(=O)N(CC)CC,-3.45% (inactive)
16,CN1CCN(c2c(F)cc3c(=O)c(C(=O)O)cn(CCF)c3c2F)CC1,2.31% [at 42.5 µM] (inactive)
17,O=C1CCCc2ccccc21,1.39% (inactive)
18,OCCN1CCN(CCO)CC1,-0.118% (inactive)
19,CCCCC(=O)O[C@]1(C(=O)CO)[C@H](C)C[C@H]2[C@@H]3CCC4=CC(=O)C=C[C@]4(C)[C@@]3(F)[C@@H](O)C[C@@]21C,0.0284% [at 42.5 µM] (inactive)
20,O=C(O)C(=O)Cc1c[nH]c2ccccc12,0.203% (inactive)
